# Bioassay records: PubChem, Paczesny and Yang Labs, IUPUI and University of Michigan
# Only a selection was taken, and hits are over-represented in it overall.
# ST2 IL33 inh = inhibitors of human ST2 (IL1RL1) binding to IL-33, primary screen, biochemical, AlphaLISA; AlphaLISA ST2-Fc/biotin-IL-33 interaction, 1 h; AID 1259354, 2018; inhibition, % for hits at 17 µM; 2.3% of 78,000 active; in the data active = inhibition above about 30%
# Target sequence (Q01638 whole entry, looked up): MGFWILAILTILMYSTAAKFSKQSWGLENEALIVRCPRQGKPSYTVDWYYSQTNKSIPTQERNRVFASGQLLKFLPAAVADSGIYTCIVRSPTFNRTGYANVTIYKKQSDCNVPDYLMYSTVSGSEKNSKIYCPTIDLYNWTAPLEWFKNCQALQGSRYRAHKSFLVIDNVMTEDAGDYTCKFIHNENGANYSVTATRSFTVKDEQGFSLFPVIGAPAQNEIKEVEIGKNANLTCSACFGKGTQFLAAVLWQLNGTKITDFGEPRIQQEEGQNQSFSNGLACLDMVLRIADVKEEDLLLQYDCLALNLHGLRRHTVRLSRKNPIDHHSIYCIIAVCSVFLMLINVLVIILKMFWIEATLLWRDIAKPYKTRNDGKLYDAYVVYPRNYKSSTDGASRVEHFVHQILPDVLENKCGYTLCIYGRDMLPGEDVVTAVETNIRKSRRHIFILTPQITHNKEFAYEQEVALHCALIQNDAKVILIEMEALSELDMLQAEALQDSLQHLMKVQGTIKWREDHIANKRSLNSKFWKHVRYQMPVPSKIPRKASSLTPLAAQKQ
# * = called active by the depositor; i = inactive; ! = not confirmed by another sample.
SMILES,ST2 IL33 inh
COc1ccc(NC(=O)c2cc(I)ccc2Cl)c(OC)c1,i
Cc1nc2ccccc2c2c1C(=O)N(Cc1cccnc1)C2=O,i
CC1=C(C(=O)Nc2ccccn2)C(c2ccc(Cl)c([N+](=O)[O-])c2)C2=C(CC(C)(C)CC2=O)N1 (stereo not drawn),i
COc1ccc2nc3oc(C(=O)Nc4ccccc4F)cc3cc2c1,i
CCCCN(CC)CCCNC(=O)c1cc2cc3ccc(OC)cc3nc2o1,i
O=C(CN1C(=O)/C(=C\c2ccc(Cl)cc2)Sc2ccccc21)NC1CCCC1,i
O=C(O)c1ccc(N2C(=O)c3nccnc3C2=O)cc1,i
O=C1NC(=Nc2ccccc2)SC1(CO)CO,i
CCCN(CCC)c1ncc(C(=O)OC)c2ccccc12,i
CSc1ccc(C2C(C#N)=C(N)OC3=C2C(=O)CC(C)(C)C3)cc1 (stereo not drawn),i
c1ccc(C2(c3ccccc3)OC(c3cccnc3)Nc3ccccc32)cc1 (stereo not drawn),35.0%*
COc1cccc(CC(C2CCN(C(=O)CC3CCCCC3)CC2)N(C)C(=O)c2ccn(C)n2)c1 (stereo not drawn),i
O=C(Nc1cccc([N+](=O)[O-])c1)c1cc(I)ccc1Cl,i
O=C(Nc1nc2ccccc2s1)c1ccc(S(=O)(=O)N2CCOCC2)cc1,i
CCCn1cc(S(=O)(=O)CC(=O)Nc2ccc(Br)cc2)c2ccccc21,i
O=C(O)CCC(=O)Nc1c(-c2ccccc2)nc2ccccn12,i
Cn1c(=O)cc(SCC(=O)NCc2ccccn2)c2ccccc21,i
CCc1ccc(-n2c(C)nc3c(cnn3-c3ccc(F)cc3)c2=O)cc1,i
O=C1CCC(=O)NCCCCCN(O)C(=O)CCC(=O)NCCCCCN(O)C(=O)CCC(=O)NCCCCCN1,39.0%*
CC(=O)NCCc1cn(Cc2nc(-c3ccco3)oc2C)cn1,i
CCOc1ccc2c(=O)c(-c3nc4ccccc4s3)coc2c1,30.0%*
CCn1c(C(=O)O)c(CC(=O)N2CCN(c3ccccc3)CC2)c2ccccc21,i
CSc1sc(SC)c(CO)c1C=O,i
CCCc1cc(NCCOC)n2c(nc3ccccc32)c1C#N,i
CC(C)C(=O)N1c2ccccc2NC2=C(C(=O)CCC2)C1c1ccco1 (stereo not drawn),30.0%*
SMILES,ST2 IL33 inh
CCOc1ccccc1N=Cc1c(O)n(-c2ccccc2C)c(=O)c2ccccc12,i
COc1ccc(C2=Nn3c(nnc3-c3ccccc3Cl)SC2)cc1,i
CN(C)CCN(C)[C@H]1[C@@H]2OC[C@@H](O2)[C@@H](NCc2ccc(OC(F)(F)F)cc2)[C@@H]1O,i
CCc1ccccc1NC(=O)CSc1nnc(-c2ccncc2)n1-c1ccccc1,i
O=Cc1cc(Cl)c(OCC(=O)O)c(Br)c1,i
Cc1cccc2oc(-c3cccc(N=Cc4ccc(O)cc4O)c3)nc12,i
COc1ccc2cc3cc(C(=O)Nc4cccc(C#N)c4)sc3nc2c1,i
CCOc1ccc(C=C2C(=O)OC3(CCCCC3)OC2=O)cc1OC,i
O=C(Nc1ccccc1[N+](=O)[O-])C1=NN=CC1[N+](=O)[O-] (stereo not drawn),i
CC1C=CC(C)[C@H](C(=O)O)[C@H]1C(=O)O (stereo partly drawn),i
Cc1cc(C(=O)NCc2oc(C(C)(C)C)cc2C(=O)O)c(C)o1,i
Cc1ccc(-c2nc3cnccn3c2Nc2ccc3c(c2)OCO3)o1,i
OCCNc1ncnc2oc(-c3ccccc3)c(-c3ccccc3)c12,35.0%*
C=CCN1C(=O)/C(=C/c2ccccc2)SC1=Nc1cccc([N+](=O)[O-])c1,47.0%*
Cc1nc2ccc3nc(NC(=O)c4ccccc4Cl)sc3c2s1,i
N=c1c2c(-c3ccccc3)c(-c3ccccc3)n(Cc3ccco3)c2ncn1Cc1ccco1,31.0%*
CCSc1sc(SC#N)cc1SC#N,47.0%*
CC(=O)NC(=O)c1cc2cc(Br)ccc2oc1=Nc1ccc(C#N)cc1,32.0%*
Nc1ccc(-c2nc3ccccc3[nH]2)cc1,i
Cc1cccc2oc(-c3cccc(N=Cc4cccc([N+](=O)[O-])c4O)c3)nc12,i
COc1cccc2cc(C(=O)NC(C)=O)c(=Nc3ccc(C(F)(F)F)cc3)oc12,i
CCC(NS(=O)(=O)c1ccc(OC)c(OC)c1)C12CC3CC(CC(C3)C1)C2 (stereo not drawn),i
O=C(Nc1cccc(C(F)(F)F)c1)N[C@H]1[C@H](O)[C@@H](N2CCCCC2)[C@@H]2OC[C@H]1O2,i
O=C(NCCCn1ccnc1)c1ccccc1C(=O)c1ccccc1,i
O=C1CC(=O)Nc2cc(S(=O)(=O)N3CCN(c4ccc(F)cc4)CC3)ccc2N1,i
SMILES,ST2 IL33 inh
CN1CCC(Oc2ccc(Cl)cc2C(=O)NC(C)(C)C)CC1,i
COC(=O)c1c[nH]n2c(NC3CCCCC3)c(-c3cccs3)nc12,32.0%*
O=[N+]([O-])c1cccc(N=Cc2nc(-c3ccc(Br)cc3)oc2O)c1,i
Cc1ccccc1C(=O)N1CCN(c2cccc(Cl)c2)CC1,i
O=C(NCc1ccccc1)N1CC[C@H](c2nc3cc(Cl)ccc3o2)C1,i
CC(C)(C)C1=CC(=O)c2c(ccc(C(C)(C)C)c2O)C1=O,65.0%*
CCOC(=O)C1C(=O)C=C(c2ccc(OC)c(OC)c2)CC1c1ccc(C)cc1 (stereo not drawn),i
Cc1ccc2nc(-c3ccccn3)c(Nc3ccc4c(c3)OCO4)n2c1,32.0%*
CS(=O)CCC(C(=O)O)N1C(=O)c2ccccc2C1=O (stereo not drawn),38.0%*!
O=C(CN1CCN(Cc2ccccc2F)S1(=O)=O)Nc1ccccc1,i
COc1ccccc1CNC(=O)C[C@@H]1CCNC[C@@H]1Cc1cc(-c2ccccc2)on1,i
OCCCn1c(-c2ccccc2)csc1=Nc1ccccc1,61.0%*
CCOC(=O)c1oc2ccccc2c1NC(=O)COc1ccc(OC)cc1,i
CN(Cc1ccccc1)Cc1ccccc1,i
CCCCNC(=O)C1c2cc(OC)c(OC)cc2C(=O)N(C)C1c1ccccc1F (stereo not drawn),i
O=C(O)C1CN(S(=O)(=O)c2cc3ccccc3o2)CCN1 (stereo not drawn),i
CCN(CC)c1ccc(N=Cc2ccc(N(CC)CC)cc2O)cc1,60.0%*
CCOC(=O)C(CC)Sc1nc2c(c(=O)n1-c1ccccc1)SCC2 (stereo not drawn),i
CC(=O)c1ccc(N2CN=c3s/c(=C\c4cccc([N+](=O)[O-])c4)c(=O)n3C2)cc1,i
O=C(CCc1ccccc1)Nc1nnc(SCc2ccccc2)s1,i
O=C(NCc1ccc2c(c1)OCO2)c1cc(Cn2ccc3ccccc32)[nH]n1,i
CCN(CC)c1ccc(NC(=O)CCN2C(=O)c3ccccc3C2=O)cc1,i
CCOc1ccccc1NC(=O)CN(c1ccccc1C)S(C)(=O)=O,i
O=C(C1CC1)N1CCc2cc(S(=O)(=O)NCc3ccc4c(c3)OCO4)ccc21,36.0%*
Cc1cc(C)c(S(N)(=O)=O)c(C)c1,i
CC1(C)Cc2nc(C(C)(C)C)ncc2C(NCc2ccccn2)C1 (stereo not drawn),i
